According to PubChem BioAssay AID686978 (National Center for Advancing Translational Sciences (NCATS), 2013):
Values joined by “and” are separate entries in the source; they are usually repeats but may differ in a detail not shown here. Equal values may be shown once. About 64,000 (15%) of roughly 420,000 compounds were called active. Roughly 27% stayed inconclusive and do not appear here. This is one part of a sample in which actives are shown more often than they occur. Calls come from the whole dose curve; as a rule, active = well fitted inhibition curve with a large enough effect; inconclusive = small, poorly fitted or top-dose-only effect; inactive = flat fitted curve, though single readings scatter.

Experiment: qHTS for Inhibitors of human tyrosyl-DNA phosphodiesterase 1 (TDP1): qHTS in cells in absence of CPT; note: nearly all actives have a fitted effect of over 55% in size
Conditions: DT40 Tdp1-/- hTDP1 cells, no CPT, ATP luminescence, 48 h; series mostly up to 46.2 µM; activity change, negative = growth inhibition: at the top concentration
Excerpt: Human tyrosyl-DNA phosphodiesterase 1 (TDP1) is a novel repair gene, and we propose to use it as a new target for anticancer drug development. TDP1 is not an essential protein, but under treatment with topoisomerase I poison (camptothecin: CPT), TDP1 works as a critical factor for cell survival. To directly identify novel TDP1 inhibitors active in a cellular environment, we have knocked-out the Tdp1 gene in chicken DT40 cells (Tdp1-/-) and generated a complemented counterpart cells that contains a stable transfection of the human TDP1 gene (Tdp1-/-;hTDP1 cells). For the primary screen, Tdp1-/-;hTDP1 cells will be exposed to small molecules in the presence or absence of CPT, and their growth kinetics will be evaluated after 48 hours by measuring ATP activity. […] The hit compounds will then be evaluated in the presence or absence of CPT using Tdp1-/- cells. […] In tertiary assays, biochemical gel-based assays will be used to assess whether the hit compounds specifically target TDP1.
To this end, we have screened this cell line against the MLSMR in two primary screens. In one screen we add CPT and in the other we screen in the absence of CPT; this AID represents the screen where CPT was absent.
NIH Chemical Genomics Center [NCGC]
NIH Molecular Libraries Probe Centers Network [MLPCN]
Assay Submitter (PI): Yves Pommier, NCI
DT40-hTDP1 cells without 20 nM Camptothecin (add 20 microL of DMSO in 1 L of cell culture medium) were dispensed at 400 cells/5microL/well in tissue culture treated 1536-well white wall/solid bottom assay plates (Greiner Bio-One North America, NC, U.S.A.) using a Multidrop Combi 8 channel dispenser (Thermo Fisher, Waltham, MA, USA). 23 nL compounds and controls were transferred using the pin tool (Kalypsys, San Diego, CA, USA) to the assay plates. The assay plates were then incubated at 37 masculineC for a minimum 48 hr. Three microL of Cell Titer Glo solution was added to the plates and incubated at RT in dark for 30 min. Luminescence was read using ViewLux (Perkin Elmer) with 1 sec exposure slow speed, high gain and 2x binning.
% is set by controls: 0 for no effect and ±100 for the full control effect; potency is the fitted concentration of half-maximal effect.

Compound | Potency | activity change, negative = growth inhibition
COc1ccc2[nH]cc(CCNCc3ccc(Br)cc3)c2c1 | 10.3 µM (active) | –
Cc1ccc(NC(=O)COc2ccc(-n3ccnc3)cc2)cc1Cl | 20.6 µM (active) | –
C[C@]12CCC3C(CC[C@H]4C[C@@H](O)CC[C@]34C)C1CC[C@@H]2O (stereo not given in full) | – | 4.7% (inactive)
O=C(O)C1CSC(c2cccnc2)N1 (stereo not given) | – | -11.6% (inactive)
CSc1nc2ccc(C)cc2c(=O)n1-c1cccnc1 | – | -9.55% (inactive)
CCOCCc1c(O)[nH]c(=S)[nH]c1=O | – | -9.37% (inactive)
c1ccc2sc(N3CCNCC3)nc2c1 | – | -0.512% (inactive)
CC[N+]1(CCOC(=O)C(O)(c2ccccc2)c2ccccc2)CCCCC1 | – | -6.5% (inactive)
Cc1ccc(C2CN(C)CC2C(=O)c2ccc(F)cc2)cc1 (stereo not given) | – | -12.1% (inactive)
CCN1CCN(C(=O)Cc2coc3cc(C)cc(C)c23)CC1 | – | -10.5% (inactive)
COC(=O)C1=C(c2ccccc2)C[C@@H]2CC[C@H]1N2C(=O)N1CCCCC1 | 6.51 µM (active) | –
CN(C)/C=C(\C=[N+](C)C)c1[nH]ncc1[N+](=O)[O-] | – | 7.97% (inactive)
CCN1C(=O)NC(=O)C2(CCCC2)C1=O | – | -4.11% (inactive)
O=c1c2ccccc2nc(-c2ccccc2)n1-c1ccccn1 | – | -2.29% (inactive)
O=C(Nc1cccc(OC(=O)N2CCCCC2)c1)N1CCOCC1 | 5.8 µM (active) | –
COP(=O)(NS(=O)(=O)c1ccccc1)OC | – | 10.3% (inactive)
CCN(N=Nc1nonc1OC)c1nonc1OC | – | -6.66% (inactive)
CCOP(=S)(OCC)C(O)CCCCCn1c(=O)c(F)cn(C2CCCO2)c1=O (stereo not given) | – | -6.96% (inactive)
C#C[C@]1(O)CC[C@H]2[C@@H]3CCC4=C/C(=N/O)CC[C@@H]4[C@H]3CC[C@@]21CC | 21.1 µM (active) | –
O=C1C2(Cl)C3(Cl)C4(Cl)C(Cl)(Cl)C5(Cl)C3(Cl)C1(Cl)C5(Cl)C24Cl (stereo not given) | 16.4 µM (active) | –

Compound | Potency | activity change, negative = growth inhibition
O=C(NCC(c1cccnc1)N1CCN(c2ccccc2)CC1)Oc1ccccc1 (stereo not given) | – | -19.5% (inactive)
N#Cc1c(Cl)c(Cl)c(Cl)c(C#N)c1Cl | 25.1 nM (active) and 517 nM (active) | –
COC(=O)C1=C(c2ccccc2)C[C@@H]2CC[C@H]1N2C(=O)NCc1ccco1 | – | -23.1% (inactive)
CCCCC/C=C\C/C=C\C/C=C\C/C=C\CCCCCC(=O)NCCO | – | -2.9% [at 4.12 µM] (inactive)
c1ccc(Cc2nn3c(Cn4cnc5ccccc54)nnc3s2)cc1 | 23.1 µM (active) | –
CN1CCN(c2cc(N3CCNCC3)ccc2[N+](=O)[O-])CC1 | 7.31 µM (active) | –
COC(=O)C1=C(c2ccc(Cl)c(C(F)(F)F)c2)C[C@@H]2CC[C@H]1N2C(=O)NC(C)C | 20.6 µM (active) | –
CCn1cc2nc(SCc3ccccc3Cl)n(CCc3ccccc3)c(=O)c2n1 | 20.6 µM (active) | –
COc1ccc(CNCCc2c[nH]c3ccccc23)cc1OC | 18.4 µM (active) | –
CN(C)C(=O)Oc1cc(=O)n2c3c(cccc13)CCC2 | – | -22.8% (inactive)
Cc1ccc(-n2c(O)c(C=NCC3CCCO3)c(=O)[nH]c2=O)c(C)c1 (stereo not given) | – | -4.24% (inactive)
C=CCN(CC=C)C(=O)Nc1ccc(OCC)cc1 | – | -15.1% (inactive)
COc1ccc(CNCCc2ccc3c(c2)OCO3)c(OC)c1OC | – | -22.3% (inactive)
CCN(CC)CCOC(=O)c1cc2cc(COC)ccc2o1 | – | 2.59% (inactive)
CC(C)N(CC#CCC1(O)c2ccccc2-c2ccccc21)C(C)C | – | -24.2% (inactive)
c1cncc(CNC2=NCCC2)c1 | – | -15% (inactive)
CC(=O)OC1C2CCC3C1(CC(O)[C@@]1(O)[C@@H](CC(O)C1(C)C)[C@]3(C)O)C[C@@]2(C)O (stereo not given in full) | – | 0.989% (inactive)
CC(=O)Nc1cc(-c2cccc(CO)c2)cn2c(-c3cccc(C(F)(F)F)c3)cnc12 | 18.4 µM (active) | –
O=C(CCCn1c(=O)[nH]c2cc(Cl)ccc2c1=O)N1CCC2(CC1)OCCO2 | – | -6.95% (inactive)
CN1CCC(OC(=O)c2cccc(F)c2)CC1 | – | -23.6% (inactive)

Compound | Potency | activity change, negative = growth inhibition
CN(c1ccccc1)c1ccc([N+](=O)[O-])c2nonc12 | 16.4 µM (active) | –
COc1ccccc1OC(=O)c1ccc(C)c(S(=O)(=O)N2CCOCC2)c1 | – | -10.1% (inactive)
CN1C2CC3CC1C(O3)C2O (stereo not given) | – | 1.96% (inactive)
COC(=O)C1=C(c2ccc(F)cc2F)C[C@@H]2CC[C@H]1N2C(=O)NC1CC1 | – | -26.6% (inactive)
CCN1CCN(Cc2cc(OC)c3c(c2)OCO3)CC1 | inactive | –
CC[N+](C)(CC)CCC[n+]1c(-c2ccccc2)c2cc(N)ccc2c2ccc(N)cc21 | 2.58 µM (active) | –
COc1ccc(-n2c(-c3ccccc3)nc3ccccc3c2=O)cc1 | 13 µM (active) | –
COC(=O)C(c1ccccc1)N1CCCCCC1 (stereo not given) | – | -0.202% (inactive)
COC(=O)C1=C(c2ccc(C(C)=O)cc2)C[C@@H]2CC[C@H]1N2C(=O)NCCNC(C)=O | – | 13.1% (inactive)
O=C(/C=C/c1cccs1)c1cc(Cl)ccc1OC(=O)N1CCOCC1 | 16.4 µM (active) | –
CN(C)c1cccc(C(=O)Nc2nc3ccc(S(=O)(=O)NC(C)(C)C)cc3s2)c1 | 11.6 µM (active) | –
CNP1(NC)=Nc2nn(-c3ccccc3)c(N)c2C(c2ccccc2)=N1 | – | -8.1% (inactive)
CC(=O)NCC1=C(c2ccc3ccccc3c2)C[C@@H]2CC[C@H]1N2Cc1ccco1 | 23.1 µM (active) | –
CNC(=O)Nc1ccc(C(O)(C(=O)OC)C(F)(F)F)cc1 (stereo not given) | – | -2.08% (inactive)
CCCCn1c(=O)c(C(=O)Nc2ccccc2Cl)c(O)c2ccccc21 | 25.9 µM (active) | –
CC(C)=C[C@@H]1[C@@H](C(=O)OCc2coc(Cc3ccccc3)c2)C1(C)C | – | -4.94% (inactive)
Cc1cc(N2C(=O)C3CCCN3C2c2ccc(Cl)c(Cl)c2)no1 (stereo not given) | – | 6.03% (inactive)
COc1ccc(-n2c(O)c(C(C)=Nc3ccc4c(c3)CCC4)c(=O)[nH]c2=O)cc1 | – | -28.5% (inactive)
O=C(N/N=C/c1ccc([N+](=O)[O-])o1)c1cc([N+](=O)[O-])cc([N+](=O)[O-])c1O | – | -54% (inactive)
O=C(Nc1cccc(F)c1)N1CC[C@@]2(CCCN(C(=O)Oc3ccccc3)C2)C1 | – | -69.5% (inactive)
